Results as given in ChEMBL document CHEMBL3988442, “University of Dundee, Small-Polar-MMV Screening Library” (2021).
Hit rate of the full screen: of about 66,000 compounds, about 960 (1.5%) showed an effect of 50% or more. This excerpt belongs to a sample that is enriched for strong results.

System: Trypanosoma brucei
Assay: Trypanosoma brucei 72 hour study
Type: functional, organism-based
Set-up: scale not given: in the data most compounds retested in dose-response had high values

Cc1ccc(C(=O)N2CCCCC2CNC(N)=O)cc1F (configuration not stated)
Percent Effect (30.3 µM, […]): 53.34%

CNc1cccc(CC2COCCN(C(=O)c3cccnc3)C2)n1 (configuration not stated)
Percent Effect (30.3 µM, […]): 5.622%

Cc1occc1C(=O)NCC(=O)N(C)CCCOc1ccccc1
Percent Effect (30 µM, 30.03 µM): -44.45%

COc1cc(-c2nc3c([nH]2)CCCNC3=O)cc(OC)c1OC
Percent Effect (30 µM, 30.03 µM): -56.65%

CS(=O)(=O)c1ccc(-c2cnc(C3CCCN3)cn2)cc1.Cl (configuration not stated)
Percent Effect (30.3 µM, […]): -27.05%

COc1cc(C(=O)N2C[C@H]3CC[C@@H]2CN(Cc2cscn2)C3)ccn1
Percent Effect (30 µM, 30.03 µM): 1.07%

Nc1ncc(-c2ccc(Cl)cc2)c(C2CCCNC2)n1 (configuration not stated)
Percent Effect (30.3 µM, […]): 28.09%

Fc1cccc(CN2CCC3(CCCN3c3ncccn3)CC2)c1.O=C(O)C(F)(F)F
Percent Effect (30.3 µM, […]): -16.3%

Cl.Fc1ccc(-c2cnc(C3CCCN3)cn2)cc1 (configuration not stated)
Percent Effect (30.3 µM, […]): 19.97%

O=C1N[C@H]2OCCC[C@H]2[C@H](c2ccccc2)N1
Percent Effect (30 µM, 30.03 µM): -11.46%

Cn1ccnc1C(=O)NCc1cnc2n1CCN(CC1CC1)CC2.O=C(O)C(F)(F)F.O=C(O)C(F)(F)F
Percent Effect (30.3 µM, […]): -46.77%

CC(C)c1cc(C2CCN(C(=O)Cn3cnc4ccccc43)CC2)[nH]n1
Percent Effect (30 µM, 30.03 µM): -44.45%

Cc1noc([C@]23COC[C@H]2CN(C(=O)COC2CCCC2)C3)n1
Percent Effect (30.3 µM, […]): -59.73%

CC1c2ncc(Cn3cncn3)n2CCN1C(=O)c1ccsc1 (configuration not stated)
Percent Effect (30.3 µM, […]): -6.898%

Cc1cnn(C2CN(Cc3noc(C4CC4)n3)C2)c1
Percent Effect (30.3 µM, […]): -128.4%

O=C(Cn1ccc2ccccc21)Nc1cc(N2CCOCC2)ncn1
Percent Effect (30.3 µM, […]): -10.05%

Cc1ncoc1C(=O)N1CCn2c(COCC3CC3)cnc2C1C (configuration not stated)
Percent Effect (30.3 µM, […]): 10.54%

Cc1cccc(CN2C(=O)CCC23CCN(C(=O)NC(C)C)CC3)n1.O=C(O)C(F)(F)F
Percent Effect (30.3 µM, […]): -47.32%

CCC1c2ccc(C)n2CCN1C(=O)Cn1cnc2sc(C)cc2c1=O (configuration not stated)
Percent Effect (30.3 µM, […]): 55.61%

COc1ccc(C[C@H]2CN(C(=O)CN(C)C)CC[C@H]2OC)cc1.O=C(O)C(F)(F)F
Percent Effect (30.3 µM, […]): 4.427%

CCN1CCCc2cc(-c3cncn3C(C)CN3CCOCC3)ccc21.Cl (configuration not stated)
Percent Effect (30.3 µM, […]): -9.571%

CCOCC1CN(C(=O)c2cnoc2C)Cc2cnn(C)c21.O=C(O)C(F)(F)F (configuration not stated)
Percent Effect (30.3 µM, […]): -5.791%

CCCN(C(=O)c1cccnc1)c1nc2c(s1)CCc1c-2cnn1C
Percent Effect (30.3 µM, […]): 48.91%

Cc1nc(C)n(CC2CN(CC(=O)Nc3ccncc3)CCO2)n1 (configuration not stated)
Percent Effect (30 µM, 30.03 µM): -4.979%

FC(F)(F)c1ccccc1CCC1CCCN(Cc2cscn2)C1 (configuration not stated)
Percent Effect (30.3 µM, […]): 51.05%

Cc1occc1C(=O)N1CCC[C@]2(C[C@@H](OCc3ccccn3)CO2)C1.O=C(O)C(F)(F)F
Percent Effect (30.3 µM, […]): -89.01%

COc1cc(CNC(C)c2ccc(F)c(F)c2)cc2c1OCCO2.O=C(O)C(=O)O (configuration not stated)
Percent Effect (30.3 µM, […]): 100.7%

CN(C)C[C@@H]1C[C@@H]2CN(Cc3nccn3C)CC[C@@H]2N1CC1CC1
Percent Effect (30.3 µM, […]): -12.03%

c1cnc(N2CCC3(CCCN(CC4CCCCC4)C3)C2)cn1 (configuration not stated)
Percent Effect (30.3 µM, […]): -7.519%

CCN1c2ccc(-c3cncn3CCCn3ccnc3C)cc2CC1C.Cl (configuration not stated)
Percent Effect (30.3 µM, […]): 7.904%

CC(=O)N1CCCC2(C1)CN(c1nncs1)CCO2.O=C(O)C(F)(F)F (configuration not stated)
Percent Effect (30.3 µM, […]): -90.31%

COC1CCN(C(=O)Cc2csc(-c3ccc(F)cc3)n2)CC1
Percent Effect (30.3 µM, […]): 9.7%

Cc1cnc2n(c1=O)CC(C(=O)Nc1ccon1)CS2 (configuration not stated)
Percent Effect (30 µM, 30.03 µM): -0.7773%

c1ccc(-c2n[nH]c(CCNc3nnc(C4CCC4)o3)n2)cc1
Percent Effect (30.3 µM, […]): 99.86%

O=C(COCC(F)(F)F)NS(=O)(=O)c1ccc2c(c1)OCCCO2
Percent Effect (30.3 µM, […]): -2.455%

CCOC(=O)C1(CCOC)CCCN(Cc2nccn2CC)C1 (configuration not stated)
Percent Effect (30.3 µM, […]): -20.23%

Oc1cccc(CNCc2ccc(-n3cncn3)nc2)c1
Percent Effect (30.3 µM, […]): -113.8%

CN(C)c1ccc(CN(CCCn2ccnc2)Cc2c[nH]cn2)cc1.O=C(O)CC(O)(CC(=O)O)C(=O)O
Percent Effect (30.3 µM, […]): 101.7%

Cc1c[nH]c(CN2CCC3(CCCN(Cc4ccc(F)c(F)c4)C3)C2)n1 (configuration not stated)
Percent Effect (30 µM, 30.03 µM): 12.03%

CNc1cc(C)nc(N2C[C@H](C3CC3)[C@@H](N)C2)n1
Percent Effect (30 µM, 30.03 µM): 85.5%

CCN1CCN(c2ccccc2NC(=O)NCc2ccon2)CC1
Percent Effect (30.3 µM, […]): -63.99%

Cc1nc(N)c2ccc(C3CCCCN3)nc2n1.Cl (configuration not stated)
Percent Effect (30.3 µM, […]): -17.89%

CC(C)(C)CN1CC(O)CN(C(=O)c2cccc(C(F)(F)F)c2)CC1=O (configuration not stated)
Percent Effect (30.3 µM, […]): -4.351%

CCc1nc(C)cc(N2CCCC(C(=O)c3ccc(OC)cc3C)C2)n1 (configuration not stated)
Percent Effect (30.3 µM, […]): 68.93%

CC(C)(C)c1cnc(CN2CCC(CN3CCOCC3)CC2)o1
Percent Effect (30.3 µM, […]): 1.879%

CNC(=O)CN1CCOCC2(C1)CN(C(=O)CC(C)C)CCO2.O=C(O)C(F)(F)F (configuration not stated)
Percent Effect (30 µM, 30.03 µM): -16.33%

CCSc1cncc(N2CCC(NC(=O)C3CCCCC3)CC2)n1
Percent Effect (30.3 µM, […]): 77.16%
